# Results as given in PubChem BioAssay AID1259374 (The Scripps Research Institute Molecular Screening Center, 2018).
# In all, about 650,000 compounds went through this assay and about 5,900 (0.91%) were called active. Rule as the data show it: active = inhibition above about 50%; inactive = the rest. For the sample, actives were picked, then their nearest neighbours and some compounds at random.
# Biological target: Microphthalmia-associated transcription factor (Homo sapiens) (UniProt O75030)
# Experiment: MITF inhibitors, primary screen, biochemical, AlphaScreen, human (AID 1259374);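 also: 0% = vehicle wells with protein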
# Settings: AlphaScreen MITF homodimerization, bead proximity signal; at 2.6 µM; hits give high values
# Chain of Microphthalmia-associated transcription factor (Homo sapiens) (O75030 whole entry, looked up): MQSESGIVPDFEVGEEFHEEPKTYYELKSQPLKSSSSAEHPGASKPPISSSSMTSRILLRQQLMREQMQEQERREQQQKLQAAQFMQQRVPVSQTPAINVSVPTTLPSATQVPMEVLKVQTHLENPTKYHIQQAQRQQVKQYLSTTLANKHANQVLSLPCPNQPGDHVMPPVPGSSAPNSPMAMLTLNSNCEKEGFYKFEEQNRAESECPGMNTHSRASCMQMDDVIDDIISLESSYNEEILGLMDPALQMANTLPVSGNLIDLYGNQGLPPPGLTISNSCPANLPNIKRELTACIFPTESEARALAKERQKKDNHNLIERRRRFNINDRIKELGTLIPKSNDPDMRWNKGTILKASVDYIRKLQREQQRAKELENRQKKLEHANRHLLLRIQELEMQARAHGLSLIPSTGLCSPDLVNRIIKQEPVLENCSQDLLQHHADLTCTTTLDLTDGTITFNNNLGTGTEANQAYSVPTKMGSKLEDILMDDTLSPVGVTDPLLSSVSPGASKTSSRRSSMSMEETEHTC
row,Structure (SMILES),inhibition
1,C=CCN1C(=O)NC(=O)/C(=C/c2ccc(O)c(OC)c2)C1=O,-1.51% (inactive)
2,CN1CCN(Cc2ccc(F)cc2)CC1CCO (stereo not given),-5.75% (inactive)
3,Cc1ccccc1OCC(=O)N1CCN(CCNC(=O)c2ccc3c(c2)OCO3)CC1,-3.05% (inactive)
4,CCOC(=O)C1C2NC(=S)N(CC)C1(C)Oc1ccc(Cl)cc12 (stereo not given),65.6% (active)
5,CC1CCCC(C)N1C(=O)CN1C2CCC1CC(O)(c1ccccn1)C2 (stereo not given),54.9% (active)
6,CN1CCC(N(C)c2ncnc3scc(-c4ccc(Cl)cc4)c23)CC1,51.4% (active)
7,CC12CCC(=O)C=C1CC[C@@H]1[C@@H]2CCC2(C)[C@@H](O)CC[C@@H]12 (stereo not given in full),3.34% (inactive)
8,CCN1CCN(Cc2ccc(C(=O)OC)cc2)CC1,-13.2% (inactive)
9,O=[N+]([O-])c1ccccc1C[N+]12CCC(CC1)C(O)C2 (stereo not given),8.77% (inactive)
10,CS(=O)(=O)c1ccc(CC(=O)N2CCN(C(c3ccccc3)c3ccccc3)CC2)cc1,7.6% (inactive)
11,CCC(C)N1CCN(Cc2ccc(SC)cc2)CC1 (stereo not given),65.1% (active)
12,c1cncc(CNCCc2c[nH]c3ccccc23)c1,84% (active)
13,O=[N+]([O-])c1ccc(N2CCc3ccccc3C2)c2ccncc12,5.66% (inactive)
14,CCN1CCN(Cc2ccc(F)cc2F)CC1,1.97% (inactive)
15,CCC(CC)N1CCN(Cc2ccc(F)cc2)CC1,70.5% (active)
16,CC[C@@H](C)C(=O)O[C@H]1[C@H](O)[C@H]2[C@@H](CN3C[C@@H](C)CC[C@H]3[C@@]2(C)O)[C@@H]2C[C@]34O[C@]5(O)[C@@H](OC(=O)C(C)(O)C(C)O)CC[C@@]3(C)[C@@H]5[C@@H](OC(C)=O)[C@@H](OC(C)=O)[C@H]4[C@@]21O (stereo not given in full),23.5% (inactive)
17,COc1cccc(-n2c(/C=C/c3cccnc3)nc3ccccc3c2=O)c1,-8.02% (inactive)
18,CCC(=O)c1ccc(N2CCN(C)CC2)c(F)c1,-2.65% (inactive)
19,Cc1cnc2nc3c(cc2c1)CN(Cc1cccnc1)CC3,-8.7% (inactive)
20,O=[N+]([O-])c1ccc(CNCCc2c[nH]c3ccccc23)cc1,25.3% (inactive)
21,COc1cccc(CN2CCN(Cc3ccccc3F)CC2)c1,75.4% (active)
22,Cc1cc(C=O)c(C)n1Cc1ccco1,3.63% (inactive)
23,O=C(CN1CCCC1)c1ccccc1Br,-5.43% (inactive)

row,Structure (SMILES),inhibition
1,Cc1ccc(CN2CCN(C(=O)COc3cccc(C)c3)CC2)cc1,43.5% (inactive)
2,CCN1CCN(Cc2ccc3ccccc3c2)CC1,3.25% (inactive)
3,COc1cc(CN2CCN(c3ccccc3)CC2)cc(OC)c1,5.15% (inactive)
4,COc1cccc(CN2CCN(C(=O)COc3ccccc3)CC2)c1OC,43.9% (inactive)
5,Cn1ccnc1C1(O)CC2CCC(C1)N2CC(=O)N1CCc2ccccc2C1 (stereo not given),9.08% (inactive)
6,Fc1ccccc1CN1CCN(Cc2ccccc2F)CC1,75.5% (active)
7,CCOC(=O)C1C2NC(=S)NC1(C)Oc1cc(OC)ccc12 (stereo not given),13.6% (inactive)
8,O=[N+]([O-])c1ccc(N2CCCCC2)c2cccnc12,27.4% (inactive)
9,Cc1nc2ccccc2c(=O)n1-c1cccc(Cl)c1,22.4% (inactive)
10,CC(c1ccccc1F)n1cc(C(=O)NC2CC2)nn1 (stereo not given),-9.15% (inactive)
11,CCCC1=C(C(=O)OC)C2(C(=O)Nc3ccccc32)C(C(=O)OCC)=C(N)O1 (stereo not given),12% (inactive)
12,COc1ccccc1N1CCN(Cc2cccc(O)c2)CC1,24.7% (inactive)
13,c1ccc(-c2ccnc3nc4ccccc4n23)cc1,7.67% (inactive)
14,O=[N+]([O-])c1ccc(O)c(CN2CCN(c3ccccc3)CC2)c1,9.43% (inactive)
15,COc1ccccc1CN1CCN(Cc2ccc(Br)cc2)CC1,77.5% (active)
16,CCCCn1c(C)c(C(=O)OCC)c2cc(OC(=O)COc3ccccc3)c3ccccc3c21,-5.32% (inactive)
17,CCCN1CCN(C(=O)Cc2nc(-c3ccc(OC)cc3)no2)CC1,1.81% (inactive)
18,CCOC(=O)C1C2NC(=S)N(c3ccc(F)cc3)C1(C)Oc1c(OCC)cccc12 (stereo not given),55.5% (active)
19,Cc1ccccc1N1C(=O)NC(=O)/C(=C\c2cc(C)n(-c3ccccc3C(=O)O)c2C)C1=O,15.6% (inactive)
20,COc1cc(NC(=O)CCc2nc(C3=CCN(C)CC3)no2)cc(OC)c1OC,51.6% (active)
21,Fc1ccc(CN2CCN(c3ccccc3)CC2)cc1F,40.2% (inactive)
22,COc1ccc(CN2CCN(c3ccc(C(C)=O)cc3)CC2)cc1,18.3% (inactive)
23,CCCC1(CCC)C(=O)NC(=Nc2ccc(OC)cc2)NC1=O,-6.47% (inactive)

row,Structure (SMILES),inhibition
1,CN1CN/C(=N\[N+](=O)[O-])N(Cc2ccco2)C1,-9.51% (inactive)
2,CCOC(=O)C1C2NC(=S)N(c3ccc(Cl)cc3)C1(C)Oc1ccccc12 (stereo not given),10.8% (inactive)
3,COc1cc(CN2CCN(C)CC2)ccc1O,41.2% (inactive)
4,N#CC1=C(N)Oc2c(c(=O)oc3ccccc23)C1c1ccc([N+](=O)[O-])s1 (stereo not given),2.54% (inactive)
5,O=C1NC(=S)N(Cc2ccco2)C(=O)/C1=C\c1ccc(-c2ccc([N+](=O)[O-])cc2)o1,89.9% (active)
6,C=CCN1C(=O)NC(=O)/C(=C/c2ccc3c(c2)OCO3)C1=O,11.9% (inactive)
7,Cn1c(SCCOC(N)=O)nnc1-c1ccc([N+](=O)[O-])cc1,5.78% (inactive)
8,Cc1cccc(OCC(=O)N2CCN(Cc3ccccc3)CC2)c1C,13% (inactive)
9,Fc1cccc(Cl)c1CNC1CN2CCC1CC2 (stereo not given),2.47% (inactive)
10,CC(Cc1ccccc1)NC(=O)/C=C/c1ccco1 (stereo not given),7.08% (inactive)
11,O=C(COc1ccccc1)N1CCN(Cc2cccc(Oc3ccccc3)c2)CC1,32.3% (inactive)
12,C(#CC1CC1)CN(C1CCCCC1)C1CCCCC1,83.7% (active)
13,Cc1cc(/C=C2/C(=O)NC(=O)N(Cc3ccco3)C2=O)c(C)n1-c1ccc(C(=O)O)cc1,80.4% (active)
14,CSc1ccccc1NC(=O)CN(C)CC(=O)Nc1ccc(C#N)c(Cl)c1,82.2% (active)
15,COc1ccc(CN2CCN(c3ccccc3F)CC2)c(O)c1,21.3% (inactive)
16,CN1CCN(c2cc3[nH]c(=S)[nH]c3cc2F)CC1,-8% (inactive)
17,CC(C)(CNc1ccc([N+](=O)[O-])c2cccnc12)CNS(=O)(=O)c1ccc(Cl)cc1,0.37% (inactive)
18,FC1CC2C(Cl)C1NC2(C(F)(F)F)C(F)(F)F (stereo not given),-5.25% (inactive)
19,N#CC1=C(N)Oc2c(c(=O)oc3ccccc23)C1c1ccc(OC(F)(F)F)cc1 (stereo not given),2.42% (inactive)
20,O=C1NC(=S)NC(=O)C1=Cc1ccc(OCc2ccccc2)c(C(=O)O)c1,18.7% (inactive)
21,O=[N+]([O-])c1ccccc1CN1CCN(Cc2cccc(F)c2)CC1,51.4% (active)
22,OC(CNC1CN2CCC1CC2)COc1cccc2ccccc12 (stereo not given),18.3% (inactive)
23,COc1ccc(CN2CCN(Cc3ccccc3)CC2)cc1C,50.8% (active)

row,Structure (SMILES),inhibition
1,Cc1cc(C=C2C(=O)NC(=S)NC2=O)c(C)n1-c1ccccc1C(F)(F)F,8.02% (inactive)
2,COc1ccc(CN2CCN(C(C)C)CC2)cc1,57% (active)
3,CC(C)CCn1c(=O)c(C(=O)Nc2nc3ccc(F)cc3s2)c(O)c2ccccc21,9.2% (inactive)
4,Fc1ccc(N2CCN(Cc3ccccc3F)CC2)cc1,12.7% (inactive)
5,Cc1nn(CC(=O)N2CCC3(CC2)OCCO3)c(=O)c2cccn12,-10.4% (inactive)
6,COc1ccccc1CCNCc1ccc(C)cc1,24.2% (inactive)
7,COc1ccc(CN2CCN(c3ccccc3F)CC2)c(OC)c1,14% (inactive)
8,Cc1ccc(C(O)(C(=O)NNc2cc(Cl)ccc2Cl)c2ccc(C)cc2)cc1,8.08% (inactive)
9,CCn1c(=O)n(CC2CS2)c2ccccc21 (stereo not given),-0.54% (inactive)
10,COc1ccc(CN2CCN(CCO)CC2)c(OC)c1OC,-8.5% (inactive)
11,CC(Cc1cccc(C(F)(F)F)c1)N1CCOCC1 (stereo not given),12.7% (inactive)
12,COc1ccc(CN2CCN(C(C)C)CC2)c(OC)c1OC,68.1% (active)
13,Cc1ccc(CN2CCN(Cc3ccccc3[N+](=O)[O-])CC2)cc1,59.3% (active)
14,COc1ccc(NC(=O)CN(C)CC(=O)Nc2ccc(C#N)c(Cl)c2)cc1,7.15% (inactive)
15,Cc1cccc(-n2c(CN3C(=O)c4ccccc4C3=O)nc3ccccc3c2=O)c1,8.78% (inactive)
16,COC(NC(=O)c1ccco1)C(Cl)(Cl)Cl (stereo not given),17.3% (inactive)
17,CS(=O)(=O)Nc1ccc(C#N)c(Cl)c1,-2.59% (inactive)
18,COc1ccc(Cl)cc1C(=O)C1CCCN(Cc2ncc[nH]2)C1 (stereo not given),7.6% (inactive)
19,CCc1nc2ccccc2c(=O)n1-c1ccccc1,10.7% (inactive)
20,CCOC(=O)C1=C(N)OC2=C(C(=O)CCC2)C12C(=O)Nc1ccc(Br)cc12 (stereo not given),-1.67% (inactive)
21,CN1C(=O)C(=Cc2cn(CC(=O)NCc3ccco3)c3ccccc23)C(=O)N(C)C1=O,0.24% (inactive)
22,CCOC(=O)C1=C(c2ccccc2)OC(N)=C(C#N)C12C(=O)Nc1ccc(Br)cc12 (stereo not given),2.49% (inactive)
23,C=CCN1C(=O)/C(=C\c2cccn2-c2cccc([N+](=O)[O-])c2)C(=O)NC1=S,44.6% (inactive)

row,Structure (SMILES),inhibition
1,CSCCC(NC(=O)c1ccco1)C(=O)OCC(=O)Nc1ccc(C#N)c(Cl)c1 (stereo not given),4.56% (inactive)
2,CCN1CCc2nc3ccccc3c(C(=O)O)c2C1,61.5% (active)
3,COc1ccccc1CN1CCN(C(=O)Cc2ccccc2)CC1,57.1% (active)
4,CCn1c(C(=O)O)c(CC(=O)N2CCN(Cc3ccccc3)CC2)c2ccccc21,3.77% (inactive)
5,CCOC(=O)C1C2NC(=S)N(c3ccc(CC)cc3)C1(C)Oc1c(OC)cccc12 (stereo not given),39.5% (inactive)
6,CCC(C)N1CCN(Cc2cccc(OC)c2)CC1 (stereo not given),63.5% (active)
7,Clc1ccc(CN2CCN(Cc3ccc(Cl)cc3)CC2)cc1,31.9% (inactive)
8,O=C1NC(=S)NC(=O)C1=Cc1ccc(-c2ccccc2)o1,31.6% (inactive)
9,CCOC(=O)C1C2NC(=S)NC1(C)Oc1c(OCC)cccc12 (stereo not given),-1.57% (inactive)
10,N#Cc1ccc(NC(=O)COc2cc(F)ccc2[N+](=O)[O-])cc1Cl,10.7% (inactive)
11,CN(CC#CC1CC2CCC1C2)C1CCCCC1 (stereo not given),-0.53% (inactive)
12,COc1ccc(CNCCc2c[nH]c3ccccc23)cc1OC,13.6% (inactive)
13,COc1ccccc1CN1CCN(c2ccc(F)cc2)CC1,19.3% (inactive)
14,O=C1CN=C(c2ccc(Br)cc2)c2cc(Br)ccc2N1,-2.48% (inactive)
15,COc1ccccc1N1C(=O)NC(=O)/C(=C\c2ccc(Cl)cc2Cl)C1=O,-0.45% (inactive)
16,CCNC(=S)N1CC2CC(C1)c1cccc(=O)n1C2 (stereo not given),-9.28% (inactive)
17,c1cc2c(cc1NC1=NCCCS1)OCCO2,2.15% (inactive)
18,CC(C)N1CCN(Cc2ccccc2)CC1,41% (inactive)
19,O=C(CN1C2CCC1CC(O)(c1ccccn1)C2)N1c2ccccc2Sc2ccccc21 (stereo not given),44.9% (inactive)
20,COc1cc(CN2CCN(Cc3ccccc3)CC2)cc(I)c1O,-2.51% (inactive)
21,COc1cccc(CN2CCN(Cc3ccccc3OC)CC2)c1,7.82% (inactive)
22,CCOC(=O)C1=C(N)Oc2cc(C)n(CC)c(=O)c2C12C(=O)N(CC(C)C)c1ccccc12 (stereo not given),4.18% (inactive)
23,CC(C)CN(Cc1c(O)ccc2c(=O)c(-c3ccccc3)coc12)CC(C)C,-5.09% (inactive)
